Values joined by “and” are separate entries in the source; they are usually repeats but may differ in a detail not shown here. Equal values may be shown once. Whole data set: some 2,900 compounds, median “NF-kB SEAP reporter activity, fold change vs agonist alone” near 0.99, cut for the highest 2% near 2.6. Only a selection was taken, and the highest values are over-represented in it overall.
Key:
[1] = test system: RAW-Dual; assay: NF-kB SEAP reporter activity, fold change vs agonist alone; cytotoxicity flag (confluency mask): not cytotoxic; higher = enhanced NF-kB activity
Outline: (§1)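 Library stock was pin-tooled at 50 nL into 384-well plates of RAW-Dual macrophages (50,000 cells/well, DMEM), followed 1 h later by a PRR agonist, and the cells were kept at 37 °C, 5% CO2. Supernatant collected after 20 hours was read for IRF by QuantiLuc luminescence and for NF-κB by QuantiBlue absorbance at 620 nm. Reporter activity is fold change over agonist-alone wells, and a well counted as cytotoxic when its IncuCyte confluency was below 70% of agonist controls in both mask sets.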

[2] = test system: RAW-Dual; assay: NF-kB SEAP reporter activity, fold change vs agonist alone; higher = enhanced NF-kB activity; conditions: library stock concentration (final ~1000-fold dilution): 10 mM, cytotoxicity flag (confluency mask): not cytotoxic
Outline: as §1

[3] = agonist: ODN 1826 (TLR9) 0.5 ug/mL
[4] = agonist: Pam2CSK4 (TLR2/6) 0.1 ug/mL
[5] = agonist: Pam3CSK4 (TLR2/1) 0.1 ug/mL

Row | Compound | NF-kB SEAP reporter activity ([1]; agonist: LPS (TLR4) 0.1 ug/mL) | NF-kB SEAP reporter activity [1, 3] | NF-kB SEAP reporter activity [1, 4] | NF-kB SEAP reporter activity [1, 5] | NF-kB SEAP reporter activity ([2]; agonist: Imiquimod (TLR7) […]) | NF-kB SEAP reporter activity ([2]; agonist: MPLA (TLR4) […])
1 | O.O=c1c(O)c(-c2ccc(O)cc2O)oc2cc(O)cc(O)c12 (library stock concentration (final ~1000-fold dilution): 10 mM) | 1.52 | 1.13 | 1.15 | 1.18 |  | 
2 | O.O=c1c(O)c(-c2ccc(O)cc2O)oc2cc(O)cc(O)c12 |  |  |  |  | 0.957 | 1.05
3 | COCCCOc1cc(CC(CC(N)C(O)CC(C(=O)NCC(C)(C)C(N)=O)C(C)C)C(C)C)ccc1OC (stereo not given) (library stock concentration (final ~1000-fold dilution): 10 mM) | 1.36 and 1.31 | 1.57 and 0.983 | 1.09 and 0.934 | 1.04 and 1.06 |  | 
4 | CC(C(=O)O)c1cccc(C(=O)c2ccccc2)c1 (stereo not given) (library stock concentration (final ~1000-fold dilution): 10 mM) | 1.02 | 1.01 | 1.11 | 1.19 |  | 
5 | CC1=NN(c2ccc(C)c(C)c2)C(=O)/C1=N\Nc1cccc(-c2cccc(C(=O)O)c2)c1O.NCCO.NCCO |  |  |  |  | 1.57 | 1.64
6 | CC(C(=O)O)c1cccc(C(=O)c2ccccc2)c1 (stereo not given) |  |  |  |  | 0.866 | 1.05
7 | Cc1nc(-c2nc(-c3ccc(OC(F)(F)F)cc3)no2)nn1Cc1cccc(N2CCC(S(C)(=O)=O)CC2)c1 |  |  |  |  | 0.853 | 1.28
8 | CC(C)C(C(=O)Nc1ccc(C(=O)NO)cc1)c1ccccc1 (stereo not given) |  |  |  |  | 0.965 | 0.937
9 | CC1=NN(c2ccc(C)c(C)c2)C(=O)/C1=N\Nc1cccc(-c2cccc(C(=O)O)c2)c1O.NCCO.NCCO (library stock concentration (final ~1000-fold dilution): 10 mM) | 2.92 | 1.31 | 1.58 | 1.34 |  | 
10 | Cc1ncc(Cl)cc1NCc1ccc(C(=O)NC(CC2CCCC2)C(=O)NC2CC2)s1 (stereo not given) |  |  |  |  | 0.865 | 0.987
11 | Cc1nc(-c2nc(-c3ccc(OC(F)(F)F)cc3)no2)nn1Cc1cccc(N2CCC(S(C)(=O)=O)CC2)c1 (library stock concentration (final ~1000-fold dilution): 10 mM) | 2 | 0.837 | 0.462 | 0.849 |  | 
12 | CC(C)C(C(=O)Nc1ccc(C(=O)NO)cc1)c1ccccc1 (stereo not given) (library stock concentration (final ~1000-fold dilution): 10 mM) | 4.76 | 0.93 | 1.12 | 1.15 |  | 
13 | Cc1ncc(Cl)cc1NCc1ccc(C(=O)NC(CC2CCCC2)C(=O)NC2CC2)s1 (stereo not given) (library stock concentration (final ~1000-fold dilution): 10 mM) | 0.894 | 0.742 | 0.85 | 0.698 |  | 

Source: the supplement of paper PMC10037445
